Measured values taken from PubChem BioAssay (Tox21).
Values joined by “and” are separate entries in the source; they are usually repeats but may differ in a detail not shown here. Equal entries are not always repeated. Records with an inconclusive call do not appear. Where a call stands in place of a potency, no number is given. Some compounds were tested as several samples or in several runs, with calls that do not always agree. Active and inactive are the calls of the source. Unless noted, the call rests on the fitted dose curve.

Legend:
[1] = Nuclear factor erythroid 2-related factor 2/antioxidant responsive element (Nrf2/ARE) small molecule agonists: qHTS cell viability counter screen in human keratinocytes (AID 1919968; active means well fitted curve in the direction sought with a large enough effect in the repeat runs; an effect the other way counts as inactive or inconclusive; further: nearly all actives have a fitted effect of over 55% in size; further: potency means the concentration at half of the fitted maximal effect)
Outline: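 Seed 1,500 KeratinoSens cells per well, then incubate 5 h at 37 C/5% CO2. Add compounds in DMSO and incubate 23 h. Add CellTiter-Fluor, wait 1 h and read fluorescence.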

[2] = target: Gonadotropin-releasing hormone receptor (Homo sapiens) (UniProt P30968); assay: Human gonadotropin-releasing hormone receptor (GnRHR) small molecule agonists, calcium flux assay in GnRHR-HEK293 cells (AID 1920063); further: nearly all actives have a fitted effect of over 35% in size
Gonadotropin-releasing hormone receptor (Homo sapiens), sequence (P30968 whole entry, looked up): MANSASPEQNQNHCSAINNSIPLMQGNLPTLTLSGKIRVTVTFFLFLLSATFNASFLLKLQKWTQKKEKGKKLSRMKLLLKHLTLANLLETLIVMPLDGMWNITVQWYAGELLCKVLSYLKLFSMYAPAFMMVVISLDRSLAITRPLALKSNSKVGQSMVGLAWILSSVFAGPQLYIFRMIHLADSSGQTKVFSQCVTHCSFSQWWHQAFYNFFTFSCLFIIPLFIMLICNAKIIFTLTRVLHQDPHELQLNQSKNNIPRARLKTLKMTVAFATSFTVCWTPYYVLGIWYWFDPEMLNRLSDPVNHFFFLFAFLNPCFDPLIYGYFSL
Outline: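 Cells: HEK293 stably expressing human GnRHR. Steps: overnight (18 h) culture, 1 h calcium dye loading at 37 C, compound addition, kinetic fluorescence read at 480/540 nm. Each compound tested at 15 concentrations in triplicate.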

[3] = target: KiSS-1 receptor (Homo sapiens) (UniProt Q969F8); assay: Human kisspeptin (KISS1R) small molecule agonists, calcium flux assay in KISS1R-HEK293 cells (AID 1920064; active means well fitted curve in the direction sought with a large enough effect in the repeat runs; an effect the other way counts as inactive or inconclusive)
KiSS-1 receptor (Homo sapiens), sequence (Q969F8 whole entry, looked up): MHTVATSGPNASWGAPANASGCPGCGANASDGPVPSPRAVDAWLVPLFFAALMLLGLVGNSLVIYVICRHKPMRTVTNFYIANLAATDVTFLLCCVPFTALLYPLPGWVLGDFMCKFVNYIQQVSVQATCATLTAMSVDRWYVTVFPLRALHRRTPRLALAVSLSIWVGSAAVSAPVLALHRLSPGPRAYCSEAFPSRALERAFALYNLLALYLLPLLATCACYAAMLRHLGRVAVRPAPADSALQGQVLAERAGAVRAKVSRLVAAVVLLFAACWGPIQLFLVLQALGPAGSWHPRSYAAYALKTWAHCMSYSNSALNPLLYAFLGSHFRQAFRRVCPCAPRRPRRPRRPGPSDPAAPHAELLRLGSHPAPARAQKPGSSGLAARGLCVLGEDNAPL
Outline: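 Cells plated and incubated 18 h; dye added, 1 h at 37 C; compounds in DMSO pinned in; signal read at 480/540 nm every second for 3 min. Each compound tested at 15 concentrations in triplicate.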

[4] = G protein-coupled receptor (GPCR) small molecule agonists, calcium flux assay: HEK293 wild type cell line counter screen (AID 1920065)
Outline: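 Counter-screen of the Tox21 10K library for non-specific calcium release: dye-loaded cells received compounds in DMSO and were monitored by kinetic fluorescence (480/540 nm, 3 min). Fifteen concentrations, run in triplicate.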

[5] = p53 small molecule agonists, cell-based qHTS assay with human liver microsomes (AID 1963577);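 further: p53 response element beta-lactamase reporter cells with liver microsomes plus NADPH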
Outline: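 HLM-supplemented p53RE-bla reporter assay: 16 h compound exposure at 37 C, microsomes and NADPH each 0.5 mg/mL final, read by fluorescence intensity.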

[6] = p53 small molecule agonists, cell-based qHTS assay with human liver microsomes: qHTS cell viability counter screen (AID 1963579); further: nearly all actives have a fitted effect of over 45% in size; further: potency means the concentration at half of the fitted maximal effect
Outline: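 Viability of p53RE-bla cells is measured as CellTiter-Glo luminescence following a 16 h, 37 C incubation with compound, liver microsomes from human donors and NADPH.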

[7] = p53 small molecule agonists, cell-based qHTS assay with rat liver microsomes: qHTS cell viability counter screen (AID 1963580); further: nearly all actives have a fitted effect of over 45% in size
Outline: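 Intracellular ATP, by CellTiter-Glo luminescence, defines viability. HCT-116 p53RE-bla cells, 4,000 per well, were compound-treated in the presence of rat liver microsomes and NADPH for 16 h at 37 C.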

[8] = p53 small molecule agonists, cell-based qHTS assay: qHTS cell viability counter screen (AID 1963581); further: nearly all actives have a fitted effect of over 45% in size; further: potency means the concentration at half of the fitted maximal effect
Outline: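 Cells: HCT-116 with p53 response element-driven beta-lactamase. Treatment: 16 h, 37 C, compounds in DMSO. Read: CellTiter-Glo luminescence after 30 min RT.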

[9] = target: 5-hydroxytryptamine receptor 2A (Homo sapiens) (UniProt P28223); assay: 5-hydroxytryptamine receptor 2A (HTR2A) small molecule antagonists, cell-based qHTS assay (AID 1963586); further: nearly all actives have a fitted effect of over 45% in size
5-hydroxytryptamine receptor 2A (Homo sapiens), sequence (P28223 whole entry, looked up): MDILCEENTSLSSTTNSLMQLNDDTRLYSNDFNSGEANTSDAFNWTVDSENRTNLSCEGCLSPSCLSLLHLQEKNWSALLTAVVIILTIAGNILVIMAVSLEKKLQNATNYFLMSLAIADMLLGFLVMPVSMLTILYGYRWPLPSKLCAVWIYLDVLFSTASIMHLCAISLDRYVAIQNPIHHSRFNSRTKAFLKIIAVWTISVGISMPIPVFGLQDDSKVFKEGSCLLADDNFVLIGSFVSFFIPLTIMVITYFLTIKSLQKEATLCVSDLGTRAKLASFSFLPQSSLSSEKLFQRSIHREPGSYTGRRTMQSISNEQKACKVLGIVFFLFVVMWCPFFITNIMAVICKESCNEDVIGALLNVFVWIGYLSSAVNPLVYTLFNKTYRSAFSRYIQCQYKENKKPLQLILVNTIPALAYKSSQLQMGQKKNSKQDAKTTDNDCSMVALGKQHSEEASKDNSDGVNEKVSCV
Outline: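 Antagonist-mode intracellular calcium assay: DOI (4 nM) added after 5 min compound pre-incubation at room temperature to dye-loaded HTR2A-CHO cells. Fluorescence followed for 3 min, sampled every second.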

[10] = target: 5-hydroxytryptamine receptor 2A (Homo sapiens) (UniProt P28223); assay: 5-hydroxytryptamine receptor 2A (HTR2A) small molecule agonists, cell-based qHTS assay (AID 1963587); further: nearly all actives have a fitted effect of over 30% in size
Outline: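 Kinetic calcium-flux fluorescence (2 min, 1 sec intervals) after compound addition in agonist mode. HTR2A-CHO cells were cultured 18 h, then dye-loaded 1 h at 37 C.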

[11] = target: Muscarinic acetylcholine receptor M1 (Homo sapiens) (UniProt P11229); assay: Cholinergic receptor muscarinic 1 (CHRM1) small molecule agonists, cell-based qHTS assay (AID 1963589); further: nearly all actives have a fitted effect of over 35% in size
Muscarinic acetylcholine receptor M1 (Homo sapiens), sequence (P11229 whole entry, looked up): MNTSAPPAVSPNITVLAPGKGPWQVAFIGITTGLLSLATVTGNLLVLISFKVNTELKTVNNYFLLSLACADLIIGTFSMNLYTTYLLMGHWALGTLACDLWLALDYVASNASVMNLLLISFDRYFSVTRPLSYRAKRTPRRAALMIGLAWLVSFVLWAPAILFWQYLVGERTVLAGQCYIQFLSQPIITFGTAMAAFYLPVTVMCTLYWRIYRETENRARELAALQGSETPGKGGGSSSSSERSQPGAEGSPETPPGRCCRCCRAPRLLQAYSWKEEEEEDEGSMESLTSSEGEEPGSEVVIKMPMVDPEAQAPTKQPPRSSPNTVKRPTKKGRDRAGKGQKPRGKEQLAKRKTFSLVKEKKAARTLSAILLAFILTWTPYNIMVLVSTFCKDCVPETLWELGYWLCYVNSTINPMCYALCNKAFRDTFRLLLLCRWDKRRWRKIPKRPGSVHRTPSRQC
Outline: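 Agonist-mode qHTS in CHO cells stably carrying human muscarinic M1. Intracellular calcium is tracked by fluorescence every second after compound transfer; each compound runs at 15 concentrations in three independent runs.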

[12] = cAMP Responsive Elements (CRE) small molecule agonists, cell-based qHTS assay (AID 1963590)
Outline: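 Agonist mode qHTS in CRE-bla HEK 293T cells: compounds dosed from DMSO for 3 h at 37 C/5% CO2, followed by LiveBLAzer B/G FRET substrate for 2 h at room temperature.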

[13] = cAMP Responsive Elements (CRE) small molecule antagonists, cell-based qHTS assay (AID 1963591; active means well fitted inhibition curve with a large enough effect in the signal ratio in the repeat runs, not every such curve was filed as active; the % refers to the signal ratio)
Outline: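 Antagonist mode: test compounds are co-incubated with the adenylyl cyclase activator NKH477 (0.25 uM final) on CRE-bla HEK293T cells for 3 h at 37 °C, followed by LiveBLAzer substrate loading.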

[14] = target: Beta-2 adrenergic receptor (Homo sapiens) (UniProt P07550); assay: Adrenergic beta2 receptor (ADRB2) small molecule antagonists, cell-based qHTS assay (AID 1963592); further: series mostly up to about 92 µM; nearly all actives have a fitted effect of over 50% in size
Beta-2 adrenergic receptor (Homo sapiens), sequence (P07550 whole entry, looked up): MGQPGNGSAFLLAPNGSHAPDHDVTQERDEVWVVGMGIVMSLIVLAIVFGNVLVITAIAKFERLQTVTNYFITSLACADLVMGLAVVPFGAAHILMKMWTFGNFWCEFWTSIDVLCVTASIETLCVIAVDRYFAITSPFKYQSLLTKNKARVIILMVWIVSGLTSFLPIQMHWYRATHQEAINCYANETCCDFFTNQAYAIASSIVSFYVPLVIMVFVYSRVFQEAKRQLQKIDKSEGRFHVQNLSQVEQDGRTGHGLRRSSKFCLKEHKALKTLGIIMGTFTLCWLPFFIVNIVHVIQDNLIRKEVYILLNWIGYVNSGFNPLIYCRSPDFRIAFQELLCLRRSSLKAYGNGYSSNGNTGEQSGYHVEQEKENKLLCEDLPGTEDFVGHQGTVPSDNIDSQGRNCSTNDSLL
Outline: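 Cells (CHO, stable ADRB2 overexpression) incubated 18-20hr at 37C; compounds added from DMSO; agonist mix (1nM isoproterenol, 100uM IBMX, 25uM Ro-20-1724) added; 0.5hr RT; d2-cAMP and anti-cAMP-cryptate added; 1hr RT; 665/615 nm read.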

[15] = target: Beta-2 adrenergic receptor (Homo sapiens) (UniProt P07550); assay: Adrenergic beta2 receptor (ADRB2) small molecule agonists, cell-based qHTS assay (AID 1963593);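 further: CHO cells stably overexpressing human ADRB2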
Outline: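 CHO cells stably over-expressing ADRB2 were plated overnight at 37C, then dosed with compounds plus a stimulation mix containing 100uM IBMX and 25uM Ro-20-1724 for 0.5hr at room temperature. cAMP was measured by HTRF competition, 1hr.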

[16] = target: D(2) dopamine receptor (Homo sapiens) (UniProt P14416); assay: Dopamine D2 receptor (DRD2) small molecule antagonists, cell-based qHTS assay (AID 1963595; active means well fitted inhibition curve with a large enough effect in the signal ratio in the repeat runs, with a control signal flat; the % refers to the signal ratio)
D(2) dopamine receptor (Homo sapiens), sequence (P14416 whole entry, looked up): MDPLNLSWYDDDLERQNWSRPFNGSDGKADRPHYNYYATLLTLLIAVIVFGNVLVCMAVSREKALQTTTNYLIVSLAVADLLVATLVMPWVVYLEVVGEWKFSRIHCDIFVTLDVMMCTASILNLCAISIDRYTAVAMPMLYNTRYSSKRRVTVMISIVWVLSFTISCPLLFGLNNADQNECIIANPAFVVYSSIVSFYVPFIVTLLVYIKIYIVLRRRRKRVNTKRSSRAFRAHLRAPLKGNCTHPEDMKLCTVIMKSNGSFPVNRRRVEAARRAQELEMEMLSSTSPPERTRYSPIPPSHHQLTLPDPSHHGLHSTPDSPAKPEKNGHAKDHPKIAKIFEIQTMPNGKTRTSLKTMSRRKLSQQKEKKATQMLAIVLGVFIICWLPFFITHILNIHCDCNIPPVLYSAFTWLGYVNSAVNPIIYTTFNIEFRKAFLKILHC
Outline: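 In this cell-based antagonist screen, compounds act for 10 min at room temperature before a 30 min challenge with 12 nM quinpirole and 200 nM NKH477. cAMP is quantified by HTRF competition in DRD2-HEK293 cells containing 0.1 mM Ro20-1724.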

[17] = target: Muscarinic acetylcholine receptor M1 (Homo sapiens) (UniProt P11229); assay: Cholinergic receptor muscarinic 1 (CHRM1) small molecule antagonists, cell-based qHTS assay (AID 1963588); further: nearly all actives have a fitted effect of over 40% in size; further: potency means the concentration at half of the fitted maximal effect
Outline: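 CHRM1-CHO calcium-flux assay, antagonist mode. Cells were seeded 18 h, dye-loaded 1 h at 37 C and given compound for 5 min at RT, then acetylcholine was added at 50nM. FDSS fluorescence was read 3 min; 15 concentrations, three runs.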

[18] = target: D(2) dopamine receptor (Homo sapiens) (UniProt P14416); assay: Dopamine D2 receptor (DRD2) small molecule agonists, cell-based qHTS assay (AID 1963594); further: nearly all actives have a fitted effect of over 35% in size
Outline: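 cAMP accumulation in DRD2-HEK293 cells measured by HTRF after 1 h detection; compounds added 10 min before NKH477 (200nM […]) forskolin-analogue stimulation, 30 min at room temperature, with Ro20-1724 present at 0.1 mM final.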

[19] = p53 small molecule agonists, cell-based qHTS assay (AID 1963582; active means well fitted activation curve with a large enough effect in the signal ratio in the repeat runs, not every such curve was filed as active; the % refers to the signal ratio)
Outline: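 Quantitative HTS in p53RE-bla cells: after a 5 h settling period, compounds delivered in DMSO were left on cells for 16 h at 37 C, and reporter induction was measured as fluorescence following 2 h substrate loading.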

[20] = p53 small molecule agonists, cell-based qHTS assay with rat liver microsomes (AID 1963578)
Outline: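 Quantitative HTS of the Tox21 10K library: p53RE-bla cells, rat liver microsomes plus NADPH at 0.5 mg/mL final each, 16 h at 37 C, beta-lactamase fluorescence detection.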

| SMILES | Potency [1] | Potency [2] | Potency [3] | Potency [4] | Potency [5] | Potency [6] | Potency [7] | Potency [8] | Potency [9] | Potency [10] | Potency [11] | Potency [12] | Potency [13] | Potency [14] | Potency [15] | Potency [16] | Potency [17] | Potency [18] | Potency [19] | Potency [20] |
| --- | --- | --- | --- | --- | --- | --- | --- | --- | --- | --- | --- | --- | --- | --- | --- | --- | --- | --- | --- | --- |
| C#CC(C)(O)CC(C)C (configuration not stated) | inactive | inactive | inactive | inactive | inactive | inactive | inactive | inactive | inactive | inactive | inactive | inactive | inactive | inactive | inactive | inactive | – | – | – | – |
| CC1=CC(=O)NS(=O)(=O)O1 | inactive | inactive | inactive | inactive | – | inactive | inactive | 23 µM (active) and inactive | inactive | inactive | inactive | inactive | inactive | inactive | inactive | inactive | inactive | inactive | – | – |
| CC1=CC(C)C(C=O)CC1 (configuration not stated) | inactive | inactive | inactive | inactive | inactive | inactive | inactive | inactive | inactive | – | inactive | inactive | inactive | inactive | inactive | inactive | – | inactive | inactive | – |
| C1CN(CCOCCN2CCOCC2)CCO1 | inactive | inactive | – | inactive | inactive | inactive | inactive | inactive | inactive | inactive | inactive | inactive | inactive | inactive | – | inactive | inactive | inactive | inactive | inactive |
| ClC(c1ccccc1)(c1ccccc1)c1ccccc1 | inactive | inactive | – | inactive | inactive | inactive | inactive | inactive | inactive | inactive | inactive | inactive | inactive | inactive | – | inactive | inactive | inactive | inactive | inactive |
| O=C(O)CCCCCCCCCCC(=O)O | inactive | inactive | inactive | inactive | – | – | inactive | inactive | inactive | inactive | inactive | – | – | inactive | inactive | inactive | inactive | inactive | – | – |
| COc1cc(S(N)(=O)=O)cc(C(=O)O)c1OC | inactive | inactive | – | inactive | inactive | inactive | inactive | inactive | inactive | inactive | inactive | inactive | inactive | inactive | – | inactive | inactive | inactive | inactive | inactive |
| CCOCCOC(=O)/C=C/c1ccc(OC)cc1 | inactive | inactive | – | inactive | inactive | inactive | inactive | inactive | inactive | inactive | inactive | inactive | – | inactive | inactive | inactive | inactive | inactive | inactive | inactive |
| O=[N+]([O-])c1ccccc1CCO | inactive | inactive | – | inactive | inactive | inactive | inactive | inactive | inactive | inactive | inactive | inactive | inactive | inactive | – | inactive | 1.1 nM (active) | inactive | inactive | inactive |
| Cc1ccc(C(C)C)cc1O | inactive | inactive | inactive | inactive | – | inactive | inactive | – | inactive | inactive | inactive | inactive | inactive | – | inactive | inactive | – | inactive | – | – |
| CCOC(=O)CC(C)=O | inactive | inactive | inactive | inactive | – | inactive | – | – | inactive | inactive | – | inactive | inactive | inactive | – | inactive | inactive | inactive | – | – |
| COC(=O)Nc1nc2ccc(S(=O)c3ccccc3)cc2[nH]1 (configuration not stated) | inactive | inactive | inactive | – | – | inactive | inactive | – | – | – | – | – | inactive | inactive | inactive | inactive | – | inactive | – | – |
| O=C(Cl)c1ccccc1[N+](=O)[O-] | inactive | inactive | inactive | inactive | – | – | inactive | inactive | inactive | – | inactive | inactive | inactive | inactive | – | inactive | inactive | inactive | – | – |
| CCOC(=O)c1ccc(N)cc1 | inactive | inactive | – | inactive | inactive | inactive | inactive | inactive | – | – | – | inactive | inactive | inactive | inactive | inactive | – | inactive | inactive | inactive |
| CCN(CC)CCOc1ccc(/C(=C(\Cl)c2ccccc2)c2ccccc2)cc1 | 22.1 µM (active) and 29.8 µM (active) | – | inactive | – | – | 33.1 µM (active) and inactive | inactive | inactive | – | – | – | – | – | – | – | – | – | inactive | – | – |
| C[Si](C)O[Si](C)C | inactive | inactive | – | inactive | inactive | inactive | – | inactive | inactive | inactive | inactive | – | inactive | inactive | inactive | inactive | inactive | inactive | – | inactive |
